# An excerpt weighted towards active compounds, which were near 19% of everything screened.
# IL1B secr inh: inflammasome signaling inhibition, IL-1 beta readout; THP-1 LPS/ATP IL-1B secretion, AlphaLISA, 16 h; active compounds read low; activity change, % at 57.5 µM; 360,000 compounds, 4.7% hits; AID 743279; in the data active = activity change below about -50%; inconclusive = mostly about -30% to -49%
#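 Secreted IL-1B measured by AlphaLISA bead assay after 16 h compound exposure of THP-1 cells; compounds (final up to 57.5 uM) added 1 h before LPS (250 ng/mL) and ATP (1.25 mM) stimulation; lower signal means less secretion.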
# DT40 TDP1 CPT: growth inhibition of DT40 Tdp1-/-;hTDP1 cells with camptothecin (screen for TDP1 inhibitors); chicken DT40 Tdp1-/-;hTDP1 cells + 20 nM CPT, ATP luminescence, 48 h; Potency, µM (titrated, usually from 46.2 µM), hits mostly inhibitors; 420,000 compounds, 12% hits; note: nearly all actives have a fitted effect of over 55% in size
#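 Chicken DT40 Tdp1-/- cells stably complemented with human TDP1 were seeded at 400 cells/well in medium containing 20 nM camptothecin, exposed to pin-transferred compounds, and grown at 37 °C for at least 48 hr. Viability was read as ATP luminescence.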
# HT1080 IDH1KD tx: kills HT-1080 cells with IDH1 knockdown | HT-1080 IDH1 knockdown viability, ATP luminescence, 48 h | Potency, µM (highest dose often 46.1 µM), actives largely listed as cytotoxic | AID 686971 | 360,000 compounds, 2% hits
#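 After a 2 h attachment period, IDH1KD HT-1080 cells took pin-transferred compound for 48 h at 37 °C; ATP-based luminescence after 10 min room-temperature reagent incubation reported viability.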
# HT1080-NT tox: kills 2HG-producing HT-1080-NT fibrosarcoma cells; HT-1080-NT fibrosarcoma viability, CellTiter-Glo ATP luminescence, 48 h; 360,000 compounds, 1.6% hits; AID 686970; Potency, µM (titrated, usually from 46.1 µM), most hits filed as cytotoxic;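 note: NT is the 2HG producing partner of a matched IDH1 knockdown line; nearly all actives have a fitted effect of over 55% in size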
#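 Fibrosarcoma NT cells, 750 per well in 5% FBS RPMI, were exposed to compound for 48 hours. Viability: CellTiter-Glo luminescence.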
# DT40 TDP1 no CPT: qHTS for Inhibitors of human tyrosyl-DNA phosphodiesterase 1 (TDP1): qHTS in cells in absence of CPT | DT40 Tdp1-/- hTDP1 cells, no CPT, ATP luminescence, 48 h | Potency, µM (doses to about 46.2 µM), hits mostly inhibitors | 420,000 compounds, 15% hits; note: nearly all actives have a fitted effect of over 55% in size
#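 Chicken DT40 Tdp1-/- cells complemented with human TDP1, screened without camptothecin (DMSO vehicle only), 400 cells/well. Compounds pin-transferred, cells incubated at 37 °C for at least 48 hr. Growth read as ATP-dependent luminescence (CellTiter-Glo, 30 min at RT).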
# Hits are given with their value; - = inactive; ? = inconclusive; . = not tested or not shown; [ ] = dose if it differs, or a comment. Unless noted, calls come from the whole dose curve; as a rule, active = well fitted curve in the direction sought with a large enough effect; inconclusive = small, poorly fitted or top-dose-only effect, or another doubt; inactive = no such curve, though single readings can be large; an effect the other way counts as inactive or inconclusive.
SMILES,IL1B secr inh,DT40 TDP1 CPT,HT1080 IDH1KD tx,HT1080-NT tox,DT40 TDP1 no CPT
N#Cc1ccc(CN2CC[C@@]3(CCCN(C(=O)c4ccncc4)C3)C2)cc1,.,-,.,.,-
CCc1cc(C(=O)NCCN2Cc3ccccc3OC(c3ccsc3)C2)n(C)n1 (centres undefined),.,?,.,.,21µM
Cc1ccc(S(=O)(=O)NCc2ccncc2)cc1C(=O)NCC(C)C,-,15µM,-,-,?
Oc1c(Br)cc(Br)cc1C=Nc1cccnc1,-,?,-,-,20.6µM
O=C(NCC(c1ccco1)N1CCc2ccccc2C1)c1ccc([N+](=O)[O-])cc1 (centres undefined),-,?,-,-,23µM
C/C(=N\OCC(=O)Nn1c(=O)[nH]c2ccccc2c1=O)c1ccccc1,-,-,-,-,?
COc1cc2c(cc1OC)C(c1ccc(-c3ccccc3Cl)o1)=NCC2,-92,6.5µM,13µM,?,2.3µM
O=c1[nH]c(=O)c2cn[nH]c2[nH]1,-,-,-,-,-
CCCCCCCn1c(=O)c(C(=O)OC)c(N)c2ccccc21,-59,3.3µM,?,?,3.3µM
CCOc1ccc(Nc2nn(-c3ccc(OC(F)(F)F)cc3)nc2C(C)=O)cc1,.,-,.,.,-
COc1cccc(NC(=O)C2(C)CCN2CC2CCCCC2)c1 (centres undefined),-,-,-,-,-
Cc1ccc(NC(=O)c2ccc3ccccc3n2)cc1S(=O)(=O)N(C)C,-,?,-,-,11.6µM
CCN(CC)c1ccc(C(=O)N/N=C/c2ccccc2OC(F)F)cc1,-,?,?,?,?
CCc1noc(C)c1C(=O)Nc1ccc(C#N)cc1,-,-,-,-,?
O=C(COC(=O)c1cccc(S(=O)(=O)N2CCCC2)c1)NCc1ccccc1,-,-,-,-,-
CCC1Oc2ccc(C)cc2N(CC(=O)NCc2cccc(OC)c2)C1=O (centres undefined),-,?,-,-,10µM
CCCOc1ccccc1C1CC(=O)Nc2cc3c(cc21)OCCO3 (centres undefined),-,0.73µM,1.5µM,1.3µM,0.65µM
COC(=O)CSc1ccc2nnc(CCNS(=O)(=O)c3ccccc3)n2n1,-,-,-,-,-
O=C(O)c1ccc(-c2nnc(-c3ccccc3)o2)cc1,-,?,-,-,-
COc1ccc(C(=O)C(=NNc2ccccc2)c2ccc(OC)cc2)cc1,-55.0,?,-,-,?
CC(NC(=O)CN1CCc2ccccc21)c1ccccc1 (centres undefined),-,-,-,-,-
O=C(CP(=O)(c1ccccc1)c1ccccc1)Nc1nc2ccc(Cl)cc2s1,-,?,-,?,?
COc1cc(/C=N/NC(=O)c2sc3nc(C)cc(C)c3c2N)ccc1O,-89,?,?,?,3.3µM
C[C@H]1COC(=O)[C@H](Cc2ccc(F)cc2)C/C=C\C[C@H](CC(=O)N(CCO)Cc2ccccc2)C(=O)N1,-,?,-,-,?
COc1cc2c(c(OC)c1OC)C(=O)CO2,-,-,-,-,-
SMILES,IL1B secr inh,DT40 TDP1 CPT,HT1080 IDH1KD tx,HT1080-NT tox,DT40 TDP1 no CPT
COC(=O)CNC(=O)C(NC(=O)OCc1ccccc1)C(C)C (centres undefined),-,-,-,-,-
CCOC(=O)c1c(C)n(C)c2c(C)cc(O)c(OC(=O)CC)c12,-,7.3µM,-[9.24 µM],-,?
COC(=O)C1CCCCN1Cc1nc(N2CCCCC2)c2cc(OC)c(OC)cc2n1 (centres undefined),.,-[9.04 µM],.,.,-
COCCCn1c(=N)c(C(=O)NC2CCCC2)cc2c(=O)n3cccc(C)c3nc21,.,?,.,.,23µM
S=C(NCC1CC1)N/N=C/c1ccccc1Cl,-,?,-,-,23.1µM
O=C(Cc1cn(Cc2cccc(Cl)c2)c2ccccc12)N1CCCCCC1,-65,?,-,-,?
CC(=O)N(CC(=O)N(CC(=O)O)c1ccc(Cl)cc1)c1ccc(Cl)cc1,-,-,-,-,-
COc1ccc(Br)c(Cn2c(C)c(C(=O)NCc3ccc4c(c3)OCCO4)sc2=O)c1,-,?,-,-,-
Cc1cccc(N(Cc2cc(=O)[nH]c3ccccc23)C(=O)CCl)c1,-107.0,4.11µM,?,20.6µM,5.17µM
Cc1cc(C)n2cc(CSc3nnc(-c4ccccc4)c(-c4ccccc4)n3)nc2n1,-,21µM,-,-,23µM
c1cncc(-c2nnc(-c3cccnc3)nn2)c1,-,2.9µM,?,?,5.2µM
CCOc1ccc(C(=O)c2ccc([N+](=O)[O-])cc2Cl)cc1,-,-,-,-,-
Cc1ccc(OCC(=O)N/N=C/c2ccc([N+](=O)[O-])o2)cc1,-,16µM,?,?,13µM
Cc1ccc(N2CCN(c3nc4ccccc4c4nnc(C)n34)CC2)c(C)c1,.,-,.,.,-
O=C(Nc1nccs1)Oc1ccccc1,-,-,-,-,-
COc1ccccc1S(=O)(=O)CC(O)COc1ccc(F)cc1Cl (centres undefined),-62,-,-,-,-
O=c1[nH]c2ccccc2n2c(C(F)(F)F)nnc12,-,-,-,-,-
COc1ccc(NC(=O)CCC(=O)OCc2ccc([N+](=O)[O-])cc2)cc1,-,-,-,-,-
O=C(NCCc1ccccc1)c1cccc2c(-c3cccnc3)coc12,-,-,-,?,-
Cc1c(C(=O)NCc2cccnc2)sc2nc(-c3ccc(F)cc3)cn12,-,?,-,-,13µM
CCn1c(=O)c(C(=O)NCc2ccc(F)cc2)c(O)c2ccccc21,-,9.2µM,-,-,?
COc1ccc(S(=O)(=O)N2CCCCC2)cc1NC(=O)c1ccc([N+](=O)[O-])o1,.,15µM,-,-,21µM
CN(C)S(=O)(=O)c1cccc(-c2csc(=Nc3ccccc3)n2CCCN2CCOCC2)c1,-,?,-,-,?
CCc1nc(SCC(=O)Nc2nnc(CC)s2)c2c(=O)n(C)c(=O)n(C)c2n1,-,6.5µM,-,-,8.2µM

# Screening results deposited in PubChem by National Center for Advancing Translational Sciences (NCATS).
